Source: PubChem BioAssay (several laboratories)
An excerpt weighted towards active compounds, which were near 3.5% of everything screened.
TWEAK-Fn14 inh – blocks TWEAK-Fn14 interaction in a reporter cell assay; inhibition, % at 10 µM; actives 2% (n = 360,000); TWEAK-stimulated Fn14 reporter cells, luciferase luminescence, 8 h; in the data active = inhibition above about 50%
TROY signal inh – inhibitors of TROY-dependent NF-kB signaling. AID 1347056. inhibition, % at 10 µM. actives 0.98% (n = 360,000). Q293 LMP1-TROYcd NF-kB luciferase reporter, 4 h;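 active = compounds whose plate-normalised and pattern-corrected inhibition of the luciferase reporter signal at the single screening dose is 50% or more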
TRAIL sens C8 – sensitizes caspase-8 expressing cells to TRAIL. NB7+C8 cells + TRAIL, ATPlite viability luminescence. inhibition (viability loss, TRAIL sensitization), % at 10 µM. actives 1% (n = 360,000). AID 624354;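 active = compounds causing at least 50% loss of cell viability in the single-dose screen, relative to plate controls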
Platelet DG rel – modulates dense granule release in human platelets | actives 0.22% (n = 300,000) | AID 1663 | inhibition, %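 (compounds screened at 7.5 µM in platelet-rich plasma)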 | human platelet-rich plasma, SFLLRN dense granule ATP release, luminescence;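 active = mean replicate score, as percent of positive control, at or above 50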
PPC-1+TRAIL kill – compounds killing PPC-1 cancer cells with TRAIL present (potentiator screen, no TRAIL-free arm); PPC-1 cells + TRAIL, ATPLite viability luminescence; cell killing (% activity), % at 4 µM or 5 µM; actives 0.41% (n = 220,000); AID 1443;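 active = cell killing above 50% in the first pass at 4 µM, then a duplicate retest at 5 µM averaging 50% or more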
HSP90 refold inh – blocks HSP90-mediated luciferase refolding in reticulocyte lysate; AID 1789; Rabbit reticulocyte lysate, luciferase refolding luminescence, 3 h; inhibition, % at 5.6 µM; actives 0.91% (n = 290,000);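 active = inhibition above the screen-wide mean plus 3 SD, computed separately per campaign, cut at about 16% in these data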;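 note: inhibitors lower the luminescence because luciferase stays unfolded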
Numbers stand for hits; ! = not active in a repeat.

What do the screens show for `O=C(Nc1ccccc1)Nc1ccc2ccccc2c1`?
TWEAK-Fn14 inh: inactive; TROY signal inh: inactive; TRAIL sens C8: inactive; Platelet DG rel: inactive; PPC-1+TRAIL kill: inactive; HSP90 refold inh: inactive

How did Cc1nc(C)c(-c2csc(Nc3ccc(Cl)cn3)n2)s1 do in these assays?
TWEAK-Fn14 inh: 57; TROY signal inh: inactive; TRAIL sens C8: inactive

What do the screens show for `Cc1cc(N=Cc2c(O)n(-c3ccc4c(c3)OCO4)c(=O)c3ccccc23)ccn1`?
TWEAK-Fn14 inh: inactive; TROY signal inh: inactive; TRAIL sens C8: inactive; Platelet DG rel: inactive; PPC-1+TRAIL kill: inactive; HSP90 refold inh: inactive

Results for CSc1ncc(Cl)c(C(=O)Nc2ccc(NC(C)=O)cc2)n1 ?
TWEAK-Fn14 inh: inactive; TROY signal inh: inactive; TRAIL sens C8: inactive; Platelet DG rel: inactive; PPC-1+TRAIL kill: inactive; HSP90 refold inh: inactive

What do the screens show for `OCC1OC(n2cnc3c(NCc4ccco4)ncnc32)C(O)C1O` (stereo not given)?
TWEAK-Fn14 inh: inactive; TROY signal inh: inactive; TRAIL sens C8: 59

What do the screens show for `COc1cc2ncnc(Nc3cccc(Cl)c3)c2cc1OC`?
PPC-1+TRAIL kill: inactive; HSP90 refold inh: inactive

What do the screens show for `O=C1CC(=O)C(n2cncn2)C(c2ccc(Cl)cc2Cl)C1` (stereo not given)?
TWEAK-Fn14 inh: 64; TROY signal inh: inactive; TRAIL sens C8: inactive; Platelet DG rel: inactive; PPC-1+TRAIL kill: inactive; HSP90 refold inh: inactive

Results for O=c1[nH]nc(Sc2ncnc3sccc23)n1CCc1ccccc1 ?
TWEAK-Fn14 inh: 57; TROY signal inh: inactive; TRAIL sens C8: inactive; Platelet DG rel: inactive; PPC-1+TRAIL kill: inactive; HSP90 refold inh: inactive

How did CN(C(=O)c1ccc(NC(=O)Cc2ccc(NC(=O)C3CCCN(C(=O)c4ccccc4)C3)cc2)cc1)C1CCCC1 (stereo not given) do in these assays?
TWEAK-Fn14 inh: inactive; TROY signal inh: inactive; TRAIL sens C8: inactive

How did Nc1cccc2cc(-c3ccccc3)oc12 do in these assays?
TWEAK-Fn14 inh: inactive; TROY signal inh: inactive; TRAIL sens C8: inactive

What do the screens show for `Cc1cc(C(=O)CN2C(=O)c3ccccc3S2(=O)=O)c(C)n1C(C)C`?
TWEAK-Fn14 inh: 92.7; TROY signal inh: 83.7; TRAIL sens C8: inactive

How did CCn1cc(C(=O)NCc2ccc3c(c2)OCO3)c(=O)c2cc(F)c(N3CCN(C(=O)c4ccco4)CC3)cc21 do in these assays?
TWEAK-Fn14 inh: 54; TROY signal inh: inactive; TRAIL sens C8: inactive; Platelet DG rel: inactive; PPC-1+TRAIL kill: inactive; HSP90 refold inh: inactive

Results for CN1N=C2c3ccccc3CCC2C1c1ccc(F)cc1 (stereo not given) ?
TWEAK-Fn14 inh: 53; TROY signal inh: 60; TRAIL sens C8: inactive; Platelet DG rel: inactive; PPC-1+TRAIL kill: inactive; HSP90 refold inh: inactive

How did Cc1ccc(OCC(=O)Nc2ccccc2C(N)=O)cc1 do in these assays?
TWEAK-Fn14 inh: inactive; TROY signal inh: inactive; TRAIL sens C8: 52; Platelet DG rel: inactive; HSP90 refold inh: inactive

How did CN(C(=O)CN1C(=O)c2ccccc2S1(=O)=O)C1CCCCC1 do in these assays?
TWEAK-Fn14 inh: 70.3; TROY signal inh: 74.9; TRAIL sens C8: inactive

How did COc1ccc(C(C)C)cc1-c1cc(C(=O)NCc2cccc(C(F)(F)F)c2)[nH]n1 do in these assays?
TWEAK-Fn14 inh: inactive; TROY signal inh: inactive; TRAIL sens C8: inactive

What do the screens show for `CCN(C(=O)CSc1nnc(-c2ccco2)n1CC)c1c(N)n(Cc2ccccc2)c(=O)[nH]c1=O`?
TWEAK-Fn14 inh: inactive; TROY signal inh: inactive; TRAIL sens C8: inactive

Results for Cc1cc(C(=O)Nc2ccc3c(c2)CCC3)ccc1[N+](=O)[O-] ?
TWEAK-Fn14 inh: inactive; TROY signal inh: inactive; TRAIL sens C8: inactive; Platelet DG rel: inactive

What do the screens show for `O=C1C=CC2(O[C@H](c3ccccc3)[C@@H](c3ccccc3)O2)[C@H](Sc2ccccc2O)C1`?
TWEAK-Fn14 inh: 104.8; TROY signal inh: 80.2; TRAIL sens C8: inactive

What do the screens show for `Nc1nc(N)c2nc(-c3ccccc3)c(N)nc2n1`?
TWEAK-Fn14 inh: inactive; TROY signal inh: inactive; TRAIL sens C8: 79; Platelet DG rel: inactive; PPC-1+TRAIL kill: inactive; HSP90 refold inh: inactive

What do the screens show for `O=C(CNC(=O)c1cccs1)c1ccc(F)cc1`?
TWEAK-Fn14 inh: 52; TROY signal inh: inactive; TRAIL sens C8: inactive; Platelet DG rel: inactive; PPC-1+TRAIL kill: inactive; HSP90 refold inh: inactive

How did COc1ccccc1CNC(=O)c1oc2ccccc2c1C do in these assays?
TWEAK-Fn14 inh: inactive; TROY signal inh: 51; TRAIL sens C8: inactive; Platelet DG rel: inactive; HSP90 refold inh: inactive

What do the screens show for `Nc1ccc(N=Nc2ccccc2O)c(N)c1`?
TWEAK-Fn14 inh: inactive; TROY signal inh: inactive; TRAIL sens C8: inactive; Platelet DG rel: inactive

What do the screens show for `Nc1nc(Nc2ccccc2)nc(NCc2ccco2)c1[N+](=O)[O-]`?
TWEAK-Fn14 inh: inactive; TROY signal inh: inactive; TRAIL sens C8: inactive; Platelet DG rel: inactive; PPC-1+TRAIL kill: inactive; HSP90 refold inh: inactive

What do the screens show for `Nc1cc(OC(=O)c2cccs2)nn1S(=O)(=O)c1ccc(F)cc1`?
TWEAK-Fn14 inh: inactive; TROY signal inh: inactive; TRAIL sens C8: inactive; Platelet DG rel: inactive; PPC-1+TRAIL kill: inactive; HSP90 refold inh: inactive

What do the screens show for `COc1ccc(F)cc1-c1cc(NC=O)c2ncc(-c3cc(OC)c(OC)c(OC)c3)n2c1`?
TWEAK-Fn14 inh: 74; TROY signal inh: inactive; TRAIL sens C8: inactive

How did COc1ccc(C2C(C(=O)N3CCN(c4ccccc4)CC3)c3ccccc3C(=O)N2C)cc1OC (stereo not given) do in these assays?
TWEAK-Fn14 inh: inactive; TROY signal inh: inactive; TRAIL sens C8: 68; Platelet DG rel: inactive; PPC-1+TRAIL kill: inactive; HSP90 refold inh: inactive

Results for CCc1ccc(/C=C2/SC(=S)N(CCCC(=O)Nc3ccccc3C(=O)O)C2=O)cc1 ?
TWEAK-Fn14 inh: inactive; TROY signal inh: 75; TRAIL sens C8: inactive; Platelet DG rel: inactive; HSP90 refold inh: inactive

What do the screens show for `CC1=C(C(=O)Nc2ccccc2)C(c2ccco2)n2ncnc2N1` (stereo not given)?
TWEAK-Fn14 inh: inactive; TROY signal inh: inactive; TRAIL sens C8: inactive; Platelet DG rel: inactive; PPC-1+TRAIL kill: inactive; HSP90 refold inh: inactive

What do the screens show for `N#Cc1cc2cc3c(cc2nc1SCC(=O)N1CCCC1)OCCO3`?
TWEAK-Fn14 inh: inactive; TROY signal inh: 51; TRAIL sens C8: inactive; Platelet DG rel: inactive; HSP90 refold inh: inactive

Results for CC1CCC(C(C)C)C(OC(=O)Cn2c(-c3ccc(Br)cc3)[n+](C)c3ccccc32)C1 (stereo not given) ?
TWEAK-Fn14 inh: 56!; TROY signal inh: inactive; TRAIL sens C8: inactive; Platelet DG rel: inactive; PPC-1+TRAIL kill: inactive; HSP90 refold inh: inactive

How did Cc1cc(C(=O)COc2ccccc2C(N)=O)c(C)n1CC1CCCO1 (stereo not given) do in these assays?
TWEAK-Fn14 inh: inactive; TROY signal inh: inactive; TRAIL sens C8: inactive; Platelet DG rel: inactive; PPC-1+TRAIL kill: inactive; HSP90 refold inh: inactive
